Measured values as given in PubChem BioAssay.

Columns and labels:
[1] = tested on: Human papillomavirus type 1a protein E7 (residues 44-93); assay: small molecules binding HPV E7 44-93 – biochemical, small-molecule microarray, residues 44-93, 635 nm fluorescence, primary screen (AID 1108); conditions: fluorescence 635 nm, higher = more signal;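 further: E7 fragment applied at 1 µg/mL in TBST for 1 h at 4 C; score combines spot fluorescence with its signal to noise ratio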
[2] = hepatitis C replication reporter changes, two-sided – Huh7 cells, luciferase reporter, HCV replication inhibitor project, primary screen (AID 1109); conditions: Huh7 HCV replicon luciferase reporter, 48 h; higher = more signal;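 further: huh7 hepatoma cells harbouring a luciferase neomycin HCV replicon reporter; luciferase luminescence as measure of HCV replicon replication; test concentration not given here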
[3] = biological target: Left-right determination factor 2 (Homo sapiens) (UniProt O00292); assay: small molecules binding LEFTY2 protein – biochemical, small-molecule microarray, 635 nm fluorescence scan, primary screen (AID 1110); conditions: higher = more signal
Sequence of Left-right determination factor 2 (Homo sapiens) (O00292 whole entry, looked up): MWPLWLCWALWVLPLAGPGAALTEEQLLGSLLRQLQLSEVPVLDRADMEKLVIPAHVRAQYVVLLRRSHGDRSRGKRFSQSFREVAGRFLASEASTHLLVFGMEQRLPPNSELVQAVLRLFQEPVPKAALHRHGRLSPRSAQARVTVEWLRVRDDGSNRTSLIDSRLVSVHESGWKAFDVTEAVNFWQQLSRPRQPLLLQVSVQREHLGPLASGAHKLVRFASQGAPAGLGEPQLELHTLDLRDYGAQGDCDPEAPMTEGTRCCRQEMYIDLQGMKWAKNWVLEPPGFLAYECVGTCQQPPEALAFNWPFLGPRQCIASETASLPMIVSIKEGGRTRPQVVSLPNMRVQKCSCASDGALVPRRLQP

[4] = biological target: Calmodulin-1 (Homo sapiens) (UniProt P0DP23); assay: small molecules binding calmodulin-1 with EGTA – biochemical, small-molecule microarray, Cy5-labelled CALM1, profiling panel (AID 1111); conditions: Cy5-CALM1 binding fluorescence, higher = more signal;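 further: labelled calmodulin applied in Tris saline Tween buffer holding calcium plus EGTA and DTT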
[5] = biological target: Calmodulin-1 (Homo sapiens) (UniProt P0DP23); assay: small molecules binding Ca-loaded calmodulin-1 – biochemical, small-molecule microarray, Cy5-labelled CALM1, plus calcium, artefact control for SMM control-protein annotation, profiling panel (AID 1112); conditions: Cy5-CALM1 binding fluorescence, higher = more signal;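 further: score merges spot fluorescence with signal to noise from triplicate slides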
[6] = probe aWnt5a binding to arrayed compounds – biochemical, biotinylated probe, 635/667 nm fluorescence, primary screen (AID 1113); conditions: small-molecule microarray, higher = more signal;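 further: score merges 667 nm fluorescence intensity with signal-to-noise per printed feature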
[7] = probe aShh binding to arrayed compounds – biochemical, biotinylated probe, 635/667 nm fluorescence, primary screen (AID 1114); conditions: small-molecule microarray, higher = more signal;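 further: probe is biotin-labelled aShh protein from a stem cell growth factor screen; measures binding of labelled protein to compounds printed on the slide; score merges feature fluorescence at 667 nm with signal-to-noise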
[8] = probe aNog binding to arrayed compounds – biochemical, biotinylated probe, 635/667 nm fluorescence, primary screen (AID 1115); conditions: small-molecule microarray, higher = more signal;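 further: probe is biotinylated aNog protein used at 0.15 µg/mL for 1 h at 4 C; z-score combines 667 nm fluorescence of each spot with its signal to noise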
[9] = biological target: Torsin-1A-interacting protein 1 (Homo sapiens) (UniProt Q5JTV8); assay: compound microarray binding of lysate hLAP1 – cell lysate, small-molecule microarray, COS7 lysate, 635/667 nm fluorescence, primary screen (AID 1116); conditions: 635 nm fluorescence, higher = more signal
Sequence of Torsin-1A-interacting protein 1 (Homo sapiens) (Q5JTV8 whole entry, looked up): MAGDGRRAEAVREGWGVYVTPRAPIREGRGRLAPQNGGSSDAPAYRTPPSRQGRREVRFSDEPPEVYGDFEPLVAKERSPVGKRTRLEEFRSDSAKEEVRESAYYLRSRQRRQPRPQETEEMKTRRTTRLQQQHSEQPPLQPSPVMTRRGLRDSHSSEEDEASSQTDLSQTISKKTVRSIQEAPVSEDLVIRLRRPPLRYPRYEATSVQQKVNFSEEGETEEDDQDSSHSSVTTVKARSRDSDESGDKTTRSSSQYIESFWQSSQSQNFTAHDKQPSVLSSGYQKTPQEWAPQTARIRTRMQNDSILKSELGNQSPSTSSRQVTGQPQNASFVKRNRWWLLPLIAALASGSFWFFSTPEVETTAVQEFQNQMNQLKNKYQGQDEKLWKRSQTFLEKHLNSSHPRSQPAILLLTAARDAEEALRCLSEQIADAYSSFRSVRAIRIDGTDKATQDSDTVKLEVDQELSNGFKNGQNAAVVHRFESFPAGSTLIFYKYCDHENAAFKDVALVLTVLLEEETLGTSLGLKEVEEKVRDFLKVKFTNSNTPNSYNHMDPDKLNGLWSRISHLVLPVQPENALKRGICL

[10] = biological target: Alpha-bungarotoxin (Bungarus multicinctus) (UniProt P60615); assay: compounds binding labelled alpha-BTX control protein – biochemical, small-molecule microarray, Alexa647 label, 635/667 nm fluorescence, artefact control for SMM control protein annotation, profiling panel (AID 1117); conditions: alpha-BTX-A647 binding fluorescence, higher = more signal
Sequence of Alpha-bungarotoxin (Bungarus multicinctus) (P60615 whole entry, looked up): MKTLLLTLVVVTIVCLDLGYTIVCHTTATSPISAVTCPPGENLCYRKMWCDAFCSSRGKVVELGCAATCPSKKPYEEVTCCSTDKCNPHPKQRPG

| SMILES | composite z-score [1] | z-score [2] | composite z-score [3] | composite z-score [4] | composite z-score [5] | composite z-score [6] | composite z-score [7] | composite z-score [8] | composite z-score [9] | composite z-score [10] |
| --- | --- | --- | --- | --- | --- | --- | --- | --- | --- | --- |
| CCC(CC)C(O)C1C=CC2C(=O)N(C)C(=O)C2N1Nc1ccccc1 (stereo not given) | 0.948 | 0.347 | -0.054 | 1.44 | 0.463 | -0.0863 | 0.128 | 1.09 | 1.64 | 1.04 |
| C=C(C)C1C(=C)CN([C@H](CO)c2ccccc2)C1=O (stereo not given in full) | 0.317 | -0.25 | -0.065 | -0.911 | -0.968 | -0.0459 | -0.154 | -0.229 | -0.486 | -0.605 |
| CCOC1=C2C(CN(S(=O)(=O)c3ccc(C)cc3)C2c2ccc(C)cc2)C2C(=O)N(c3ccccc3)C(=O)C2C1 (stereo not given) | 1.11 | -0.348 | 0.349 | 0.861 | 0.528 | -0.106 | 0.0893 | 0.194 | 0.326 | 0.389 |
| C=CCNC(=O)[C@H]1[C@@H]2C(=O)O[C@@H](c3ccccc3)[C@@H](c3ccccc3)N2[C@@H](c2ccc(OCCO)cc2)[C@]12C(=O)Nc1ccc(C#CC3=CCCCC3)cc12 | 1.4 | -2.4 | 0.477 | 0.508 | -0.36 | 0.0101 | 0.13 | -0.143 | 1.26 | 1.11 |
| C=CC[C@]12N=C(c3ccc(OCCCO)cc3)O[C@H]1c1ccccc1N(Cc1ccccc1)C2=O | 0.0023 | -2.57 | 0.192 | -0.162 | 0.438 | 0.0032 | -0.0146 | 0.472 | 1.9 | 1.51 |
| COc1ccc(CCNC(=O)[C@@H]2c3ccccc3C(=O)N(C3Cc4ccccc4C3)[C@H]2c2ccc(CO)cc2)cc1 | 1.35 | -1.14 | 0.0971 | 0.329 | 0.732 | -0.0738 | 0.0856 | -0.417 | 1.24 | 0.134 |
| CN(C)CCCNC(=O)[C@@]1(C)c2ccccc2C(=O)N(Cc2cc(F)cc(C(F)(F)F)c2)[C@H]1c1ccc(CO)cc1 | -0.0947 | -1.8 | -1.66 | -0.483 | -0.643 | -0.251 | 0.0121 | 0.338 | -0.94 | 1.32 |
| COCCOC(=O)N1C(=O)[C@@]2(c3cc(C#CCCO)ccc31)[C@H](C(=O)Nc1nc3ccccc3s1)[C@H]1C(=O)O[C@H](c3ccccc3)[C@H](c3ccccc3)N1[C@@H]2c1ccc(OCCO)cc1 | 1.32 | -1.81 | 0.774 | 1.08 | -0.263 | 0.115 | 0.0898 | -0.22 | 1.14 | 0.772 |
| CCCN1C(=O)[C@]2(CCS(=O)(=O)c3ccccc3)N=C(c3ccc(OCCCO)cc3)O[C@@H]2c2ccccc21 | 1.42 | -2.49 | 0.16 | 3.15 | -0.0613 | -0.0643 | 0.0893 | -0.153 | 1.74 | 1.14 |
| CN1C2C=C(CCCO)C(C3C(=O)N(C(N)=O)C(=O)C32)C1c1ccc(CN2CCCC2)cc1 (stereo not given) | 0.138 | -0.149 | -0.943 | -0.224 | 0.0344 | -0.243 | 0.0278 | -0.328 | 0.0727 | 0.236 |
| Cc1ccc(S[C@]2(C(=O)NCC(C)C)CC(=O)N(Cc3cc(C(F)(F)F)cc(C(F)(F)F)c3)[C@@H]2c2ccc(CO)cc2I)cc1 | 0.133 | -1.01 | -2.48 | -0.571 | 0.0903 | -0.166 | 0.108 | 0.225 | 0.116 | -1.05 |
| COC(=O)[C@@]1(Cc2ccccc2)[C@H]2c3cc(C(=O)N4CCCC4)n(Cc4cccc5ccccc45)c3C[C@H]2CN1C(=O)c1ccccc1 | 0.696 | -1.55 | -0.188 | 1.51 | 1.42 | 0.816 | 1.96 | 0.714 | 0.434 | 0.645 |
| C=CCC(OC(C)=O)[C@@H]1[C@@H](N(Cc2cccc3ccccc23)C(=O)c2ccc(-c3ccccc3)cc2)c2cc(OCCCO)ccc2N1C(=O)Cc1ccc(OC)cc1 (stereo not given in full) | 0.144 | -1.36 | 0.111 | 0.617 | 0.291 | 0.0479 | 0.149 | -0.0907 | -0.0944 | 0.373 |
| CN1C(=O)C2C=CC(C(O)C3CCCCC3)N(Nc3ccc([N+](=O)[O-])cc3[N+](=O)[O-])C2C1=O (stereo not given) | 1.28 | -0.613 | 0.0511 | 1.42 | 0.377 | -0.0472 | 0.13 | 1.59 | 1.28 | 1.34 |
| COCCCNC(=O)[C@@]1(Cc2ccccc2N=[N+]=[N-])N=C(c2ccc(OCCCO)cc2)O[C@H]1c1ccccc1N=[N+]=[N-] | 0.852 | -2.86 | 0.431 | 1.72 | 0.686 | 0.168 | -0.477 | 1.43 | 0.561 | 1.74 |
| Cc1ccc(S[C@]2(C(=O)NCCN3CCOCC3)CC(=O)N(Cc3ccccc3)[C@@H]2c2ccc(CO)cc2I)cc1 | 0.0104 | -3.12 | -0.601 | -0.318 | -0.431 | -0.124 | -0.17 | 0.0323 | -0.914 | -1.07 |
| COc1ccc(CCNC(=O)[C@@]2(Sc3ccc(C)cc3)CC(=O)N(C3CCCCC3)[C@@H]2c2ccc(CO)cc2I)cc1 | 1.38 | -2.77 | 0.0072 | 0.99 | 0.161 | -0.0903 | 0.323 | -0.158 | 0.95 | 0.649 |
| CN1C(=O)C2C=CC(C(O)c3cc(C(F)(F)F)cc(C(F)(F)F)c3)N(N3CCCCC3)C2C1=O (stereo not given) | 1.24 | -0.353 | -0.599 | 1.34 | 0.769 | 0.0775 | 0.42 | 1.15 | 0.287 | 0.49 |
| Cc1ccc(S[C@]2(C(=O)NCCN3CCOCC3)CC(=O)N(Cc3ccccc3Cl)[C@@H]2c2ccc(CO)cc2)cc1 | 1.02 | -0.815 | -0.989 | -0.343 | 0.148 | -0.12 | -0.0035 | -0.339 | 0.733 | -0.146 |
| COCCOC(=O)N1C(=O)[C@@]2(c3cc(C#CCNC(N)=O)ccc31)[C@H](C(=O)NC[C@H](O)c1ccccc1)[C@H]1C(=O)O[C@H](c3ccccc3)[C@H](c3ccccc3)N1[C@@H]2c1ccccc1OCCO | 1.35 | -0.807 | 0.0826 | 1.96 | 0.0588 | 0.207 | -0.0375 | 1.32 | 0.667 | 1.43 |
| O=C1O[C@@H](c2ccccc2)[C@@H](c2ccccc2)N2[C@@H](c3ccc(OCCO)cc3)[C@]3(C(=O)Nc4ccccc43)[C@@H](C(=O)NC[C@H](O)c3ccccc3)[C@H]12 | 1.28 | -2.1 | 1.04 | 0.158 | 0.0233 | -0.0768 | -0.2 | 0.0597 | 1.3 | 0.362 |
| COCCOC(=O)N1C(=O)[C@@]2(c3cc(C#CCCO)ccc31)[C@H](C(=O)N1CCN(c3ncccn3)CC1)[C@H]1C(=O)O[C@H](c3ccccc3)[C@H](c3ccccc3)N1[C@@H]2c1ccccc1OCCO | 1.37 | -1.86 | 0.56 | 1.72 | 0.55 | -0.0614 | -0.214 | 0.207 | 0.249 | 0.64 |
| COC(=O)[C@@]1(Cc2ccc(OC)cc2)[C@H]2c3cc(C(=O)N(C)C)n(CCN4CNCC4=O)c3C[C@H]2CN1C(=O)c1ccccc1 | -0.662 | -0.422 | 0.149 | 0.866 | 0.701 | 0.164 | -0.0793 | -0.505 | 0.528 | -0.124 |
| CCOC(=O)C[C@H]1[C@H](OC(=O)c2ccc(C(=O)c3ccccc3)cc2)[C@@H](NC(=O)c2ccc(-c3ccccc3)cc2)c2cc(OCCCO)ccc2N1C(=O)c1ccccc1 | 1.3 | -1.1 | 0.342 | 0.228 | -0.119 | 0.193 | -0.0709 | -0.632 | 0.191 | 0.706 |
| COC(=O)[C@@]1(Cc2ccc(F)cc2)[C@H]2c3cc(C(=O)N4CCCC4)n(Cc4cc(C)n(C)n4)c3C[C@H]2CN1C(=O)c1ccccc1 | 0.95 | -1.17 | -0.857 | 2.36 | 1.38 | 0.143 | 0.356 | 2.16 | 3.13 | 0.251 |
| NCCCCCNC(=O)[C@@H]1C[C@@H]2C(=O)NCC(=O)N2[C@@H]1c1ccc(O)cc1 | 1.37 | 0.358 | 1.3 | 0.957 | 0.281 | -0.008 | -0.138 | -0.036 | 0.855 | 1.15 |
| COc1cc2c(cc1OC)CN(C(=O)[C@H]1[C@@H]3C(=O)O[C@@H](c4ccccc4)[C@@H](c4ccccc4)N3[C@@H](c3ccc(O)cc3)[C@]13C(=O)Nc1ccc(C#CCNC(N)=O)cc13)CC2 | -0.208 | -0.145 | 0.264 | -0.123 | 0.0061 | -0.0403 | 0.0141 | -0.198 | -0.0992 | -0.0782 |
| [N-]=[N+]=Nc1ccccc1C[C@]1(C(N)=O)N=C(c2ccc(OCCCO)cc2)O[C@H]1c1ccccc1 | 1.43 | -0.947 | -0.932 | 1.59 | 0.0189 | -0.0721 | 0.0723 | -0.235 | 2.05 | 1.03 |
| CN(C)CCCC[C@@H]1NC(=O)[C@H]2C[C@@H](C(=O)NCCCCCNC(=O)CS)[C@@H](c3cccc(OCCO)c3)N2C1=O | 0.586 | -0.556 | -0.0183 | 0.137 | -0.734 | -0.195 | 0.0796 | -0.363 | 0.898 | -0.223 |
| CCOC(=O)C[C@H]1[C@H](OC(=O)c2cc3ccccc3oc2=O)[C@@H](NC(=O)C2CCCCC2)c2cc(OCCCO)ccc2N1C(=O)c1ccccc1 | 0.992 | -0.947 | 0.493 | -0.105 | -0.236 | -0.0405 | -0.138 | -0.266 | 0.294 | -0.0403 |
